In PubChem BioAssay AID1241 (SRMLSC, 2008):
Hit rate of the full screen: of about 1,200 compounds, about 840 (70%) were called active. So high a share suggests a set chosen from earlier hits. Only a sample is shown. Entries with a potency or affinity are not part of this list. Unmarked numbers belong to inactive results. How the calls were made is not given here.

test: NF-kB promoter reporter activators, neuronal cells, dose response, cell-based, SH-SY5Y, luciferase (AID 1241); details: series mostly up to 30 µM; fold induction over control: at the top concentration

Row | SMILES | fold induction over control
1 | Cc1ccccc1-c1nnc(SCc2ccccc2F)o1 | 12.6
2 | CCCn1c(/C=C/c2ccccc2)nc2ccccc21 | 8.61
3 | COc1ccc(-c2csc(-c3ccc(C(=O)O)cc3)n2)cc1 | 11.9
4 | CCCCCNc1nc(-c2ccccc2)cs1 | 14.6
5 | CC1=C/C(=N\OS(=O)(=O)c2ccccc2)C(C(C)C)=CC1=O | 0.91
6 | CCOc1ccc2ccccc2c1CNCCN1CCOCC1 | 1.11
7 | COc1ccccc1-c1noc(-c2ccccc2)n1 | 8.4
8 | CC(=O)Nc1ccc(-c2cn3cc(C)ccc3n2)cc1 | 8.51
9 | CCOc1ccc(/C=N/n2c(SC)nnc2-c2ccccc2)cc1OCC | 1.09
10 | CC(=O)Oc1ccc(/C=N/NC(=S)Nc2ccccc2)cc1 | 13.1
11 | O=C(Cc1ccccc1F)Nc1ccc(SC(F)F)cc1 | 8.46
12 | O=C(NC(=S)Nc1cccc(-c2ccc(CO)o2)c1)c1cccs1 | 1.54
13 | Cc1ccc(C(=O)Nc2ccc3nc(C)sc3c2)s1 | 9.29
14 | Cc1nc(NC(=O)c2cccs2)ccc1Br | 10.9
15 | COC(=O)c1ccc2nc(NC(=O)C(C)C)sc2c1 | 14.7
16 | CN(C)CCCN(C(=O)/C=C/c1cccs1)c1nc2c(F)cccc2s1 | 19.1 [at 15 µM]
17 | CC1Cc2ccccc2N1C(=O)/C=C/c1cccc(F)c1 (stereo not drawn) | 10.3
18 | CN1C(=O)/C(=C/C=C2\SCCN2C)N(C)C1=S | 8.39
19 | C=C(C(=O)c1ccccc1)C(C)C(=C)C(=O)c1ccccc1 | 7.83 [at 15 µM]
20 | O=C(/C=C/Sc1ccccc1)c1ccccc1 | 9.32
21 | Cc1cccc(/C(N)=N/OC(=O)c2ccco2)c1 | 12
22 | O=C(N/N=C\c1ccc(Oc2ccccc2)cc1)c1csnn1 | 8.95
23 | O=C(/C(C=Nc1ccc(Br)cc1)=C(/O)c1ccco1)C(F)(F)F | 13.4
24 | O=C1/C(=C/c2cccs2)CCC1C1CCCC1 (stereo not drawn) | 9.35
25 | CC1=CC(c2ccccc2)=Nc2ccc(C)cc2N1 | 5.67

Row | SMILES | fold induction over control
26 | O=C(c1ccccc1)c1nnc(-c2ccccc2F)o1 | 12.5
27 | CN1CCN(Cc2nc3ccccc3c(=O)n2Cc2nc(-c3ccc4ccccc4c3)cs2)CC1 | 2.07
28 | CCOc1ccc(-c2nc3ccccc3c(=O)o2)cc1 | 11.2
29 | COc1ccc(C2=NN(C(C#N)c3ccc(OC)cc3)C(c3ccccc3)C2)cc1 (stereo not drawn) | 1.84
30 | CCSc1ncc(/C=N/Nc2ccc(Cl)cc2)n1C | 9.97
31 | CCOC(=O)c1[nH]c2c(c1C)C(=O)CC(c1ccco1)C2 (stereo not drawn) | 2.32
32 | CCCC(O)(CCC)C(=O)NN(C(=O)CCl)c1ccccc1 | 1.74
33 | O=C(O)CCCNC(=O)Nc1ccccc1 | 1.06
34 | CC(C)c1cc(C(=O)Nc2cc(Cl)ccc2O)no1 | 8.04
35 | O=c1[nH][nH]cc1C=Nc1ccccc1O | 3.08
36 | O=c1oc2cc(Cl)ccc2n1CSc1nc2ccccc2s1 | 11.7
37 | CN1CCN(Cc2cc(Cl)c3cccnc3c2OC(=O)c2cccs2)CC1 | 11.5 [at 15 µM]
38 | COCCNC(=O)c1cc(-c2cccs2)on1 | 11
39 | COC(=O)CSc1nc2ccc(C)cc2cc1C#N | 13.8 [at 7.5 µM]
40 | CCOC(=O)CC(=O)CSc1nc2ccc(C)cc2cc1C#N | 5.09
41 | O=c1[nH]c(=O)n([C@H]2C[C@H](O)[C@@H](CO)O2)cc1C(F)(F)F | 1.13
42 | Cc1c(NC(=O)CSc2cccc3cccnc23)c(=O)n(-c2ccccc2)n1C | 5.68 [at 15 µM]
43 | COc1cc(C(Nc2ccccn2)c2ccc3ccc(C)nc3c2O)cc(OC)c1O (stereo not drawn) | 0.2
44 | CCOC(=O)C(C)On1c(-c2ccc(Cl)cc2)nc2ccc([N+](=O)[O-])cc21 (stereo not drawn) | 1.48
45 | Cc1ccc(COn2c(-c3ccc(Cl)cc3)nc3ccc([N+](=O)[O-])cc32)cc1 | 8.36
46 | CCN1CCCc2cc(CN(CCN3CCOCC3)C(=S)Nc3cccc(Cl)c3)ccc21 | 0.89
47 | CCc1nc(Sc2nnnn2-c2ccccc2)c2c3c(sc2n1)CCCC3 | 6.97 [at 15 µM]
48 | CCC/C=N/Nc1nc2ccccc2s1 | 8.91
49 | CCCNC(=O)c1cc(-c2ccc(OC)cc2)on1 | 13
50 | COc1ccc(C(=O)c2oc3ccc(OC)cc3c2N)cc1 | 9.59

Row | SMILES | fold induction over control
51 | O=c1cc(-c2ccc3c(c2)OCCO3)oc2ccc(Cl)cc12 | 10.2 [at 3.75 µM]
52 | N/C(=N\OC(=O)COc1ccc(Cl)cc1Cl)c1ccncc1 | 7.15
53 | COc1cccc(-c2nc3ccccc3s2)c1O | 12.9 [at 15 µM]
54 | Brc1ccc(-c2nc3ccccc3s2)s1 | 12.4
55 | Cc1ccc2[nH]c(-c3ccccc3)cc(=O)c2c1 | 12.2
56 | Cc1ccc(-c2cc(=O)c3cc(C)ccc3[nH]2)cc1 | 11 [at 15 µM]
57 | Clc1ccc2nc3c4ccccc4cnn3c2c1 | 11.6 [at 15 µM]
58 | C/C(N)=C(/C#N)C(=O)CSc1nnc(-c2ccccc2Br)o1 | 11.6 [at 7.5 µM]
59 | CCOC(=O)/C(=C\c1ccc(OC(F)F)cc1)C1=Nn2c(nnc2-c2ccc(Cl)cc2)SC1 | 5.95 [at 7.5 µM]
60 | CC(OC(=O)CCc1nc2ccccc2c(=O)[nH]1)C(=O)c1ccc(C(C)(C)C)cc1 (stereo not drawn) | 2.93
61 | CCCOC(=O)c1ccc(NC(=O)CC(C)(C)C)cc1 | 8.07
62 | COc1ccc(-c2cc(-c3ccccc3)c(C#N)c(S(C)(=O)=O)n2)cc1 | 4.91 [at 15 µM]
63 | CC1=CN2C(=N)/C(=C/c3ccco3)C(=O)N=C2S1 | 9.51
64 | Cc1cc(NC2CCCCC2)n2c(n1)nc1ccccc12 | 1.3
65 | Cc1cccc(-c2c(O)cc(=O)[nH]c2Cl)c1 | 0.97
66 | CC(C)Oc1ccc2c(=O)c(-c3ccccc3)coc2c1 | 12.8
67 | CCOc1cc(/C=C2/NC(=O)N(Cc3ccccc3F)C2=O)ccc1O | 1.35
68 | Cc1cc(C)nc(Sc2nc(C)nc3c2oc2ccccc23)n1 | 6.8
69 | COC(=O)C1C(=O)/C(=C/N(C)C)C(=O)CC1(C)C (stereo not drawn) | 1.08
70 | Clc1ccc(-c2cc(CSc3ccccc3)on2)cc1 | 9.85
71 | O=C(NCCN1CCOCC1)c1cc(-c2cccs2)on1 | 8.73
72 | O=C1N/C(=C/c2ccc(N3CCOCC3)o2)C(=O)N1c1ccccc1 | 1.59
73 | COc1ccc(/C=N/n2c(-c3cccs3)n[nH]c2=S)cc1 | 2.22
74 | CCOc1ccc(C2=NNC(c3cccs3)=Nc3ccc(OC)cc32)cc1 | 0.8
75 | COc1ccc(/C=N/NC(=O)COc2ccccc2-c2ccccc2)cc1 | 3

Row | SMILES | fold induction over control
76 | COc1ccc(/C=N/Nc2ccc([N+](=O)[O-])cc2S(=O)(=O)N2CCN(C)CC2)cc1 | 1.22
77 | CNC(=S)N/N=C(\C)c1ccc(N2CCOCC2)cc1 | 1.55
78 | COC(=O)N/N=C(/c1ccccc1)C1CCCCC1 | 1.01
79 | O=c1c2c(nc3cc(-c4cccc(Cl)c4)[nH]n13)CCC2 | 11.5
80 | O=C(Nc1ccc2ccccc2c1)c1cnccn1 | 10.2
81 | c1ccc(Nc2nc3ccccc3o2)cc1 | 12.6
82 | NC(N)=N/N=C/c1ccc(OCc2ccc(Cl)cc2)cc1 | 5.51 [at 7.5 µM]
83 | Cn1cccc1/C=C1\Cc2ccccc2C1=O | 10.4
84 | COc1ccc(C(=O)/C=C/c2cccs2)c(OC(=O)c2cccc([N+](=O)[O-])c2)c1 | 11.9
85 | COc1ccc(/C=C\c2nc(=O)c3ccccc3o2)cc1 | 15.8 [at 7.5 µM]
86 | Cc1nc(SCc2ccc(Cl)cc2)ncc1C(=O)O | 1.29
87 | CC(C)CC(=O)Nc1ccc2c(c1)oc1ccccc12 | 11.7
88 | CC(=O)Nc1cc2nn(-c3ccccc3)nc2cc1Cl | 12.6 [at 7.5 µM]
89 | COc1ccc(-[n+]2c(C)cc(/C=C3\Sc4ccccc4N3C)cc2C)cc1 | 0.76
90 | Cc1ccc(C2=NN3C(C2)c2ccccc2OC32C(=O)Nc3ccccc32)cc1 (stereo not drawn) | 9.54
91 | Cc1[nH]n(-c2ccccc2)c(=O)c1C=NC1CCCCC1 | 1.35
92 | C=CCN=Cc1c(C)[nH]n(-c2ccccc2)c1=O | 2.13
93 | O=C(Nc1ccccc1O)c1ccc(Cl)cc1 | 6.47
94 | CCOC(=O)c1noc(C)c1C(=O)Nc1nccs1 | 1.14
95 | COc1cccc(NC(=S)N(CCN(C)C)Cc2cccs2)c1 | 1.01
96 | O=C(c1ccco1)n1c(=S)nc2ccccn21 | 12.4
97 | Cc1ccc(C(=O)CSc2nsc(C)c2C#N)cc1 | 8.66
98 | Cc1cccc2nc(=S)n(C(=O)c3ccco3)n12 | 13
99 | CCOC1CS(=O)(=O)CC1OCC (stereo not drawn) | 1.16
100 | O=C(c1ccccc1)c1ccccc1C(=O)N1CCCC1 | 1.09

Row | SMILES | fold induction over control
101 | Cc1cccc(/C(N)=N/OC(=O)c2cccs2)c1 | 9.94
102 | COc1ccc(N=c2sc3ccccc3n2C)cc1 | 9.89
103 | COc1ccc(N=C2C(=Nc3ccc(OC)cc3)N(c3ccccc3)C(=S)N2C(=O)c2ccc(Cl)cc2)cc1 | 1.17
104 | COc1cc(C2C(S(=O)(=O)c3ccccc3)CON2C)ccc1OCc1ccc(F)cc1 (stereo not drawn) | 1.13
105 | O=C(Oc1ccccc1/C=C\C(=O)c1cc2ccccc2o1)c1ccccc1 | 13.7
106 | Cn1c(SCc2ccc(C#N)cc2Cl)nc2ccccc21 | 8.91
107 | COC(=O)c1ccc(COn2nnc3ccccc32)cc1 | 9.21
108 | c1ccc2nc3c(nc2c1)[nH]c1ccccc13 | 7.78
109 | c1ccc(C2=Nc3ccccc3SC2c2nc3ccccc3[nH]2)cc1 (stereo not drawn) | 4.04
110 | CCCOc1ccc2c3c(c(=O)oc2c1OCCC)CCC3 | 3.44
111 | O=C(Oc1ccc(-c2ccccc2)cc1)N1CCCCC1 | 2.54
112 | O=C(NCCCN1CCOCC1)c1cc(-c2ccccc2)on1 | 8.39
113 | COc1ccccc1-c1cc(C(=O)N2CCCCC2)no1 | 8.4
114 | O=C(NCCN1CCOCC1)c1cc(-c2ccccc2)on1 | 5.86
115 | Cc1cccc(-c2cc3nc(C)cc(C)n3n2)c1 | 9.12
116 | CNc1nc(-c2ccccn2)nnc1-c1ccccc1 | 1.07
117 | CN1CCN(CC(=O)N2c3ccccc3C(C)(c3ccccc3)CC2(C)C)CC1 (stereo not drawn) | 2.19
118 | Cc1cccc(-c2noc(-c3ccc(F)cc3)n2)c1 | 12.8
119 | O=C(CSc1nc(Nc2ccccc2)nc(N2CCOCC2)n1)Nc1ccccc1Cl | 0.84
120 | O=C(Nc1ccc(N2CCCC2=O)cc1)c1cccc(F)c1 | 6.57
121 | Cc1ccc(-c2cnc3cc(C)nn3c2)cc1 | 9.08 [at 7.5 µM]
122 | CCCc1cc(C(=O)Nc2cc(Br)ccc2O)no1 | 2.58
123 | N#Cc1ncc(-c2ccc3c(c2)OCCOCCOCCOCCOCCO3)nc1C#N | 6.81
